# High-throughput results from PubChem BioAssay.
# IL1B NFkB inh: blocks IL-1B driven NFkB nuclear translocation in HUVEC cells. HUVEC IL-1B NFkB p65 nuclear translocation imaging. inhibition, % at 2 µM. hit rate 0.43% among 94,000. AID 796;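 active = inhibition above about 30% together with a positive call from visual inspection of the well image, limit read from the data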;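 note: nuclear over cytoplasmic p65 intensity ratio measured by imaging; 0% = IL-1B stimulated DMSO wells and 100% = unstimulated DMSO wells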
# sEH inhibitor: soluble epoxide hydrolase (human) inhibition. P34913. recombinant human sEH enzymatic activity assay. inhibition, % at 2 µM. hit rate 0.34% among 91,000. AID 707; in the data active = inhibition above about 80%
# Target sequence (P34913 whole entry, looked up): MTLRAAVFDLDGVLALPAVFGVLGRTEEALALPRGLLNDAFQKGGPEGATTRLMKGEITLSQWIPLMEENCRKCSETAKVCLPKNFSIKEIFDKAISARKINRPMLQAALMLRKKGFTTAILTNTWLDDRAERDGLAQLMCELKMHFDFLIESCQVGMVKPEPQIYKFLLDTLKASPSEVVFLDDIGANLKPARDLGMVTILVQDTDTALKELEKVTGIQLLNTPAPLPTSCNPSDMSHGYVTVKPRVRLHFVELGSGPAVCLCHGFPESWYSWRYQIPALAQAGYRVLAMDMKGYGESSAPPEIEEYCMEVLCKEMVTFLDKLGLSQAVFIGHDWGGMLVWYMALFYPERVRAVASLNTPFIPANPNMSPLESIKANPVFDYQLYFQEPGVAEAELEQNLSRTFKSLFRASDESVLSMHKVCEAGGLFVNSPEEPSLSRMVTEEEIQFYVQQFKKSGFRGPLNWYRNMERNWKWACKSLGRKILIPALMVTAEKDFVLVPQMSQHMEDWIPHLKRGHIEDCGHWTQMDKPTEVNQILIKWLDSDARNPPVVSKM
# IL1B NFkB pot: enhances IL-1B driven NFkB nuclear translocation | HUVEC IL-1B NFkB p65 nuclear translocation imaging | activation, % at 2 µM | hit rate 0.3% among 94,000 | AID 819;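 active = activation above 40%, about the mean plus 3 SD, also judged a hit on visual image review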;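 note: percent activation is computed from the nuclear over cytoplasmic p65 intensity ratio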
# Cav3 T inh: inhibitors of human Cav3.2 T-type calcium channel. O95180. Cav3.2-expressing cells, Fluo-4 calcium fluorescence FDSS; hits give low values. B-score at 10 µM. hit rate 4% among 100,000;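 active = single-dose well whose peak fluorescence ratio is a statistical outlier from its plate by either plate-standardised score or position-corrected B-score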
# sEH act: activators of human soluble epoxide hydrolase; activation, % at 2 µM; purified human sEH enzymatic activity, activator screen; hit rate 0.04% among 91,000; in the data active = activation above about 37%
# IL1B cytotox: toxic to HUVEC cells under IL-1B stimulation | cell count reduction, % at 2 µM | hit rate 0.41% among 94,000 | HUVEC cell count loss, Hoechst imaging, IL-1B stimulated;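 active = cell count reduction more than 3 SD above the screen-wide mean, cut at about 70% in these data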;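 note: normalized per plate to untreated control cells as the no-loss baseline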
# * marks the source's active call; other numbers are inactive results; · = no result given. This is a sample that favours compounds with a hit; in the whole collection about 4.6% have one here.
SMILES,IL1B NFkB inh,sEH inhibitor,IL1B NFkB pot,Cav3 T inh,sEH act,IL1B cytotox
O=C(c1ccco1)N1CCN(C(=O)c2ccc(COc3ccc4c(c3)CCC4)o2)CC1,-6,4,6,-3.5,0,-15
CCN1CCc2nc(NC(=O)CC(c3ccccc3)c3ccccc3)sc2C1,11,-2,-11,-2.5,5,-11
CC(Oc1ccccc1)c1ccnn1S(=O)(=O)c1ccccc1 (centres undefined),3,-4,-3,-6.4*,3,-17
O=C1CN(C(=O)c2ccc(Br)o2)C(c2ccccc2)c2cc(Br)ccc2N1 (centres undefined),-20,-2,20,·,1,-7
Cc1csc(N2CCCC2c2nc3cc(C(F)(F)F)ccc3n2CCOCCO)n1 (centres undefined),·,·,·,0.43,·,·
CCOc1ccc(OCC(=O)c2c(O)c3ccccc3oc2=O)cc1,15,2,-15,-2.4,-1,14
O=C(Nc1cccn(Cc2c(Cl)cccc2Cl)c1=O)c1c(Cl)cccc1Cl,-5,9,5,-6.5*,-11,9
COc1ccc2[nH]c(=O)c(NC(N)=S)nc2c1,6,8,-7,0.081,-11,89*
CC(=O)N(CCC(Cc1ccccc1)c1ccc2c(c1)OCO2)Cc1ccc(Cl)cc1 (centres undefined),-6,11,6,-3.1*,-9,-27
Cc1ccc(S(=O)(=O)Nc2ccnc3ccccc23)cc1,3,2,-3,-0.24,-4,-22
S=C(NC1CCCCC1)N(CCc1nc2ccccc2[nH]1)C1CCCC1,1,12,-1,-8.3*,-13,-16
CC1=C(C#N)CCC(=O)N1Cc1ccc(C)cc1,0,9,0,0.011,-10,-70
COc1ccc(N(CC(=O)Nc2cccc(SC)c2)S(C)(=O)=O)cc1Cl,-21,2,21,-5.9*,-2,-29
Cc1ccccc1N/C(SCc1ccc(Cl)cc1)=C(/C#N)C(=O)NCc1ccco1,-15,-6,15,-5.5*,9,4
O=C(Nc1ccc(O)c2c(=O)cc(-c3ccccc3Cl)oc12)c1cccc(Cl)c1,·,·,·,-0.14,·,·
Nc1nc(CN2CCN(c3ccccc3F)CC2)nc(Nc2ccccc2)n1,-18,-2,18,-1.2,2,11
COc1ccc(NC(=O)/C(Cl)=C(/Cl)S(=O)Cc2ccccc2)cn1 (centres undefined),65*,1,-84,0.77,-1,14
CCOC(=O)N1CCN(c2c(N3CC=C(c4ccccc4)CC3)c(=O)c2=O)CC1,5,8,-5,-0.015,-7,10
CCC1=NN(C(=O)CCc2ccccc2)C(O)(C(F)(F)F)C1 (centres undefined),-2,-2,2,-3.4,6,-5
Cc1c(O)ccc(/C(Cc2ccc3ccccc3n2)=N\O)c1O,-20,·,20,-4.8*,·,-6
COc1cccc(NC(=O)CCP(C)(=O)O)c1,1,-16,-1,·,13,-37
CCSc1nncn1/N=C/c1ccc(OC)c(OC)c1,-1,-21,1,-0.46,20,9
CC(C)CNS(=O)(=O)c1ccc(CCC(=O)Nc2cc(Cl)ccc2Oc2ccccc2)cc1,-15,-7,15,-6.2*,9,10
CCOC(=O)C(C(=O)Nc1nc2ccccc2s1)C1CCCCC1 (centres undefined),11,2,-11,-7.8*,1,-12
CCC(=O)NC(=S)Nc1cccc(C(C)=O)c1,4,12,-4,0.25,-11,-7
SMILES,IL1B NFkB inh,sEH inhibitor,IL1B NFkB pot,Cav3 T inh,sEH act,IL1B cytotox
Cn1cc(/C=N/n2cnc3scc(-c4ccc(Cl)cc4)c3c2=O)c2ccccc21,37*,9,-37,-2.4,-10,57
Cc1cc2n(n1)C(c1ccc(N(C)C)cc1)Nc1ccccc1-2 (centres undefined),-6,-2,6,-7.2*,3,-15
Cc1ccc(C(=O)NNC(=S)NC(=O)COc2ccccc2)cc1,-6,2,6,-5.2*,0,-22
CCOC(=O)Nc1cc2c(C)cc(=O)oc2cc1C,7,·,-7,·,·,-21
Cc1ccc(C)c(S(=O)(=O)NCc2ccc(C(=O)N3CCC(Cc4ccccc4)CC3)cc2)c1,-12,-2,12,-3.9*,3,-17
O=C(Nc1ccc2c(c1)OCCO2)C1CCN(C(=O)c2ccc(Br)cc2)CC1,-6,37,6,-0.012,-36,-16
COc1ccc2ccccc2c1C(O)c1nccn1C (centres undefined),4,-10,-4,-5.6*,11,-3
CCOC(=O)c1ccoc1CSCC(=O)N1CCN(S(=O)(=O)c2ccc(C)cc2)CC1,·,·,·,-0.27,·,·
Cc1ccc([N+](=O)[O-])cc1N=C(c1cccc(Br)c1)N1CCOCC1,7,-3,-7,-4.1*,4,-10
CCC(CC)C(=O)Nc1ccc(Cl)c(Cl)c1,-2,0,2,-5.2*,1,-33
c1ccc(Cn2nnnc2C(c2cccs2)N2CCSCC2)cc1 (centres undefined),-2,-13,1,-3.4,11,5
COc1cc(/C=N/NC(=O)c2cnn3c(C)cc(-c4ccccc4)nc23)ccc1O,4,0,-4,0.45,5,6
CN1C(C(=O)NCc2ccccc2)CC2Cn3c(nc4ccccc43)C21 (centres undefined),·,·,·,-0.25,·,·
Cc1ccc(Oc2ccc(-c3nc(N)nc(N)n3)cc2)cc1,97*,28,-97,0.48,-28,86*
COc1cccc(C(=O)OC(C)CN2CCCC2)c1 (centres undefined),-2,5,2,-0.2,-3,-4
Cc1ccc(Cn2c(Cc3ccccc3)nc3ccccc32)cc1,-4,-4,4,-5*,3,-21
CCOC(=O)Cn1c(S(=O)(=O)Cc2ccc(Cl)cc2)nc(-c2ccccc2)c1-c1ccccc1,-2,8,2,-5.6*,-6,4
CC(SC(=S)N1CCOCC1)C(=O)O (centres undefined),-33,-8,33,-0.18,7,-7
CC(=O)Nc1sc2c(c1C(c1ccc(Cl)cc1)N1CCOCC1)CCCC2 (centres undefined),-13,30,13,·,-29,-8
O=C1C2=C(SCCS2)C(=O)N1CCCO,11,-4,-11,·,5,11
O=C(Nc1ccc(N2CCN(C(=O)c3ccco3)CC2)cc1)c1cccs1,-13,38,13,0.37,-37,-28
COc1ccc(C/C(N)=N/OC(=O)C(c2ccccc2)c2ccccc2)cc1OC,-10,-13,10,-0.41,10,-56
COc1ccc(-n2c(C)cc(C(=O)Cn3c(NCCO)nc4ccccc43)c2C)cc1,-41,-3,41*,-6.8*,4,4
O=C1N2c3ccccc3CCc3cccc(c32)C1(O)C(F)(F)F (centres undefined),14,5,-14,-5.6*,-3,2
Cc1nn(C(C)(C)C)c(OC(=O)c2ccc3c(c2)OCO3)c1Sc1ccccc1,2,-11,-3,-4.9*,14,18
CCn1c(SCC(N)=O)nc2c(c1=O)C1(CCCC1)Cc1ccccc1-2,-3,6,3,-0.27,-4,-18
Cc1cc(NCCOCCO)n2ncc(-c3ccc(Cl)cc3)c2n1,-29,-1,29,2.2,4,91*
